A short description of assay [1]: compound effects on lung adenocarcinoma cell viability – A549, calcein-AM fluorescence, 48 h, basal, profiling panel (AID 1162). The conditions noted are these: higher = more signal.
The nature of assay [2]: compound effects on differentiated 3T3-L1 adipocyte viability – cell-based, 3T3-L1 adipocytes, calcein-AM fluorescence, 48 h, basal, profiling panel (AID 1163). The note with it: 3T3-L1 adipocytes viability, higher = more signal.
Assay [3] can be described thus: compound effects on hepatocellular carcinoma cell viability – HepG2, calcein-AM fluorescence, 48 h, basal, profiling panel (AID 1164). The conditions noted are these: higher = more signal.
Assay [4] is described as follows: compound effects on multiple myeloma cell viability – MM1S, calcein-AM fluorescence, 48 h, basal, profiling panel (AID 1165).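 Further: viability of MM1S multiple myeloma cells under basal unstimulated conditions.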 The note with it: higher = more signal.
A short description of assay [5]: calcein-AM signal in unstimulated myeloma cells – cell-based, calcein-AM fluorescence, 48 h, PK04 Diversity Set, profiling panel (AID 1166).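 Further: cells grown under basal conditions without added stimulus.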 The conditions noted are these: RPMI8226 myeloma viability, higher = more signal.
The nature of assay [6]: JC-1 mitochondrial signal, unstimulated HepG2 cells – cell-based, JC-1 fluorescence, 24 h, 100 nL compound, profiling panel (AID 1167). The note with it: HepG2 mitochondrial potential, higher = more signal.
Assay [7] can be described thus: JC-1 mitochondrial signal, unstimulated adipocytes – cell-based, JC-1 fluorescence, 3T3-L1 adipocytes, 24 h, 100 nL compound, profiling panel (AID 1168). The conditions noted are these: JC-1 mitochondrial fluorescence, higher = more signal, called active from +8 up or from −8 down.
A short description of assay [8]: JC-1 mitochondrial signal, unstimulated myeloma cells – cell-based, JC-1 fluorescence, RPMI8226, 24 h, 100 nL compound, profiling panel (AID 1169). The conditions noted are these: JC-1 mitochondrial potential fluorescence, higher = more signal.
The nature of assay [9]: JC-1 mitochondrial signal, unstimulated MM1S myeloma – cell-based, JC-1 fluorescence, 24 h, 100 nL compound, profiling panel (AID 1170). The conditions noted are these: MM1S mitochondrial potential, higher = more signal.
Assay [10] can be described thus: resazurin metabolic signal in A549 cells – cell-based, resazurin fluorescence, 24 h, PK04 Diversity Set, profiling panel (AID 1171). The note with it: A549 viability, higher = more signal, called active from +8 up or from −8 down. (In general: Resazurin is reduced to fluorescent resorufin, in cell work by metabolically active cells.)

Structures are written as SMILES. Calls of active or inactive are those of the source.
Further: test concentration not given here.

Consider `COc1ccc([Si](C)(C)[C@H]2[C@H](CC(=O)N3Cc4ccccc4C[C@H]3CO)O[C@@]3(C(=O)N(Cc4ccc(N5CCC5=O)cc4)c4ccccc43)[C@@H]2C)cc1`, for which the z-score in assay [1] is -0.279; in assay [2], 0.656; in [3], -0.727; in assay [4], -2.32; in assay [5] it was -3.26; in assay [6] it was 1.67. Also, the z-score is 0.657 (inactive) in assay [7], -1.04 in [8], -0.928 in assay [9] and -0.0964 (inactive) in assay [10].

As for `[N-]=[N+]=NCc1ccccc1[C@@H]1OC(c2ccc(OCCCO)cc2)=N[C@]1(CCS(=O)(=O)c1ccccc1)C(=O)NCCN1CCOCC1`, the z-score in assay [1] is 1.68; in [2] it was -0.0282; in assay [3] it was 1.61; in [4] it was 0.377; in [5], 0.501; in assay [6], 0.374. The z-score in [7] is 0.995 (inactive); in assay [8] it was 0.127; in [9], -0.806; in assay [10], -0.597 (inactive).

On to `COc1ccc(CCNC(=O)[C@@H]2c3ccccc3C(=O)N(C3Cc4ccccc4C3)[C@H]2c2ccc(CO)cc2)cc1`, for which the z-score was 0.595 in [1]; 0.0644 in assay [2]; 0.0079 in [3]; -0.532 in assay [4]; -0.0245 in [5]; 1.6 in assay [6]. For the same molecule, the z-score was 0.00592 (inactive) in assay [7], -0.78 in assay [8], -0.0799 in assay [9] and 1.39 (inactive) in [10].

`COCCCN1C(=O)[C@@]2(c3ccc([N+](=O)[O-])cc3)CC(=O)N(C3CCCCC3)[C@@H]2c2ccc(CO)cc21`: the z-score in assay [1] is -0.794; in [2], -1.03; in assay [3], 0.14; in assay [4] it was 0.819; in [5] it was -1.23; in assay [6], -0.393. The z-score was 0.939 (inactive) in [7], -0.739 in assay [8], -0.847 in assay [9] and -1.18 (inactive) in assay [10].

Turning to `CC(C)c1ccc(NN2C(C(O)C(c3ccccc3)c3ccccc3)C=CC3C(=O)N(c4ccccc4)C(=O)C32)cc1` (stereo not given), the z-score in assay [1] is -0.447; in assay [2], -0.306; in assay [3] it was -0.0211; in assay [4], -0.535; in assay [5], -0.967; in assay [6], -0.988. Besides, the z-score in assay [7] was -0.8 (inactive); in assay [8] it was -0.107; in assay [9], 0.798; in assay [10], -2.05 (inactive).

On to `COc1cc2c(cc1O)C(C1CC1)N(Cc1cc3c(cc1Br)OCO3)CC2` (stereo not given), for which the z-score in assay [1] is -3.4; in assay [2], -0.204; in [3] it was -3.79; in assay [4] it was -3.15; in [5], -4.48; in assay [6], -1.85. Also, the z-score was -0.457 (inactive) in assay [7], -0.472 in [8], -2.08 in [9] and -4.06 (inactive) in assay [10].

Regarding `CC(=O)NCCCC[C@@H]1NC(=O)[C@@H]2C[C@H](C(=O)NCCCCN(C)C)[C@H](c3cccc(OCCO)c3)N2C1=O`, the z-score in [1] is 0.0857; in assay [2] it was -0.749; in assay [3], -0.506; in assay [4], -0.589; in [5], -0.486; in assay [6], -0.085. In addition, the z-score is -0.24 (inactive) in assay [7], -0.569 in [8], -0.436 in assay [9] and 0.604 (inactive) in assay [10].

Take `CC(C)N1C(=O)[C@@]2(Cc3ccccc31)c1ccccc1C(=O)N(C1CCCCC1)[C@H]2c1ccc(CO)cc1`: the z-score was -0.0998 in assay [1]; 0.0621 in assay [2]; -0.775 in assay [3]; -0.546 in assay [4]; 0.0484 in assay [5]; 0.095 in assay [6]. The z-score was 0.327 (inactive) in assay [7], 0.378 in assay [8], -1.79 in [9] and 2.32 (inactive) in assay [10].

For the molecule `CC(C)N1C(=O)c2ccccc2[C@](C)(C(=O)NCc2ccccc2)[C@@H]1c1ccc(CO)cc1`, the z-score was 0.82 in assay [1]; 0.48 in assay [2]; -0.699 in assay [3]; -0.656 in assay [4]; -0.0073 in assay [5]; -0.265 in [6]. Also, the z-score was -0.426 (inactive) in assay [7], -0.833 in assay [8], -0.472 in assay [9] and -0.0838 (inactive) in assay [10].

Consider `C=CCOC(=O)[C@@H]1[C@H]2C(=O)O[C@H](c3ccccc3)[C@H](c3ccccc3)N2[C@H](c2ccc(OCCOC(=O)[C@@H]3C[C@@H]4C(=O)N[C@@H](CCCCN(C)C)C(=O)N4[C@@H]3c3ccc(O)cc3)cc2)[C@@]12C(=O)Nc1ccc(I)cc12`, for which the z-score was -0.303 in assay [1]; -0.247 in assay [2]; 0.295 in [3]; -0.7 in assay [4]; -0.857 in assay [5]; -1.93 in [6]. The z-score in assay [7] is -0.171 (inactive); in [8] it was -0.95; in [9] it was -1.45; in [10], 0.417 (inactive).

Take `COc1ccc(C(=O)Nc2cccc(CN3C(=O)[C@]4(O[C@H](CCO)[C@@H]([Si](C)(C)c5ccc(OC)cc5)[C@@H]4C)c4ccccc43)c2)cc1`: the z-score in assay [1] is -4.13; in assay [2], -0.564; in [3], -4.73; in [4] it was -2.78; in [5], -4.35; in [6] it was -2.23. Also, the z-score in assay [7] was -1.37 (inactive); in assay [8], -0.73; in [9] it was -1.96; in assay [10], -6.33 (inactive).

In the case of `C=CCNC(=O)[C@H]1[C@@H]2C(=O)O[C@@H](c3ccccc3)[C@@H](c3ccccc3)N2[C@@H](c2ccc(OCCO)cc2)[C@]12C(=O)Nc1ccc(C#CC3=CCCCC3)cc12`, the z-score in assay [1] is -1.03; in [2] it was 1.66; in assay [3], -1.17; in assay [4] it was -1.99; in assay [5], -3.64; in assay [6] it was -1.43. In addition, the z-score in assay [7] is 2.5 (inactive); in assay [8], -1.13; in assay [9], -1.32; in assay [10], -0.829 (inactive).

Turning to `COCCOC(=O)N1C(=O)[C@@]2(c3cc(C#CCCO)ccc31)[C@H](C(=O)N1CCN(c3ncccn3)CC1)[C@H]1C(=O)O[C@H](c3ccccc3)[C@H](c3ccccc3)N1[C@@H]2c1ccccc1OCCO`, the z-score in assay [1] was 0.703; in assay [2] it was 0.701; in [3] it was -0.51; in assay [4], 0.135; in assay [5], -0.192; in assay [6], 0.107. Also, the z-score in assay [7] is 0.675 (inactive); in assay [8], -0.324; in [9], -1.15; in [10], 1.79 (inactive).

On to `COc1ccc(CCN2C(=O)[C@@]3(c4ccc([N+](=O)[O-])cc4)CC(=O)N(C4CCCCC4)[C@@H]3c3ccc(CO)cc32)cc1`, for which the z-score is 0.315 in assay [1]; -1.26 in [2]; -0.331 in [3]; 0.199 in assay [4]; 0.306 in [5]; -1.65 in assay [6]. For the same molecule, the z-score was -0.937 (inactive) in assay [7], -0.694 in assay [8], -0.838 in [9] and -0.113 (inactive) in assay [10].
